Where “and” joins values, the source holds several entries; their conditions need not be identical. Equal values may be shown once. Results filed as inconclusive are left out. Entries that show only a call come without a potency. A structure can be active in one record and inactive in another. Calls of active or inactive are those of the source. The call rests on the fitted dose curve; in most records, active means well fitted cell-killing curve with a large enough effect in the repeat runs; inconclusive means weak or mixed curves; inactive means flat fitted curve, though single readings scatter.

The source of these data is PubChem BioAssay (Tox21).
Potency means the concentration at half of the fitted maximal effect.

The nature of this assay: qHTS assay to identify small molecule antagonists of the estrogen related receptor (ERR) signaling pathway from Tox21 library - cell viability counter screen (AID 1224834). Further: nearly all actives have a fitted effect of over 30% in size. The note with it: ERR reporter cells viability, CellTiter-Fluor, 17.5 h; series mostly up to 92.4 µM. The source says: National Center for Advancing Translational Sciences [NCATS]
NIH Chemical Genomics Center [NCGC]
U.S. Environmental Protection Agency [EPA]
National Institutes of Environmental Health Sciences [NIEHS]
National Toxicology Program [NTP]
U.S. Food and Drug Administration [FDA]
Estrogen related receptors (ERRs), the first orphan nuclear receptors discovered, play an important role in the control of cellular energy metabolism. ERRs are required for high-energy production in response to the environmental challenges. ERR-alpha was also identified as an adverse marker for breast cancer progression; ERR-alpha-positive tumors have a poor prognosis. To screen and to identify environmental compounds that perturb the ERR signaling pathways could provide valuable information for potential therapeutic or preventive measures in the treatment of metabolic disease. To differentiate true ERR antagonists or agonist from cytotoxic substances, the assay is multiplexed with cell viability assay.
Tox21 Assay Protocol Summary:
The ERR cells were dispensed at 2,000 cells/5 ul/well in 1536-well white plates using a Multidrop dispenser. After the assay plates were incubated at a 37 C/5% CO2 incubator for 6 hours, 23 nL of compounds dissolved in DMSO, positive and negative controls or DMSO only was transferred to the assay plate by a pin tool. The plates were incubated at 37 C for 17.5 hours. 1 ul/well of CellTiter-Fluor reagent was added into the assay plates using a Flying Reagent Dispenser. After 30-minute incubation at 37 C/5% CO2, the fluorescence intensity in the plates was measured using a ViewLux plate reader.
(qHTS replaces the single test concentration by a dilution series.)
`C=CCNCC=C`: the Potency entry is “inactive”. Same read-out and setting: for `C=CCOC(=O)C(=C)C` the value was “inactive”; for `C=CC(C)(O)CCC=C(C)C` (stereo not given), “inactive”. On the same count and under the same terms, to `CCCCCCCCCCC(CO)CCCCCCCC` (stereo not given) belongs “inactive”; to `Nc1cc(Cl)c(N)c(Cl)c1`, “inactive”; to `CC(=O)Nc1ccc2c(c1)Cc1cc(NC(C)=O)ccc1-2`, “inactive”. On the same count and under the same terms, for `Oc1c(Cl)ccc(Cl)c1Cl` the value was “inactive”; for `IC(I)I`, “inactive”. For `COCCOCCOCCO`, the Potency entry was “inactive”. Still for that read-out and setting: for `C=CN1CCCC1=O` the value was “inactive”; for `CCO[Si](CCCNC(N)=O)(OCC)OCC`, “inactive”; for `CC1=CC(C)(C)Nc2ccccc21`, “inactive”. The same measure, in the same setting: to `c1ccc2ncccc2c1` belongs “inactive”; to `CC1(C)OC(=O)NC1=O`, “inactive”. Still for that read-out and setting: to `O=Cc1ccccc1C=O` belongs 54.5 µM (active) and inactive; to `CN(C)CCCN1c2ccccc2Sc2ccc(Cl)cc21`, 54.5 µM (active) and 26.6 µM (active); to `c1ccc2c(c1)ccc1cc3c(ccc4ccccc43)cc12`, “inactive”.

As to `Cc1ccc2c(c1)C(=O)OC2=O`, the Potency entry is “inactive”. Same read-out and setting: to `c1ccc2c(c1)[nH]c1ccccc12` belongs “inactive”. The same measure, in the same setting: to `Nc1ccc2c(O)cc(S(=O)(=O)O)cc2c1` belongs 27.3 µM (active) and 30.6 µM (active); to `CC(=O)O[C@]1(C(C)=O)CC[C@H]2[C@@H]3C=C(C)C4=CC(=O)CC[C@]4(C)[C@H]3CC[C@@]21C`, 54.5 µM (active); to `CC(C)(C)c1cccc(C(C)(C)C)c1O`, “inactive”. On the same count and under the same terms, for `CCOC(=O)C(C)Oc1ccc(Oc2cnc3cc(Cl)ccc3n2)cc1` (stereo not given) the value was “inactive”; for `O=C(O)c1cc(=O)[nH]c(=O)[nH]1`, “inactive”; for `Clc1ccc(Sc2cc(Cl)c(Cl)cc2Cl)cc1`, “inactive”. Regarding `CC(=O)OC(C)C`, the Potency entry is “inactive”. Take `C[C@]12CC[C@@H]3c4ccc(O)cc4CC[C@H]3[C@@H]1CC[C@@H]2O`: the Potency is 30.6 µM (active) and 43.3 µM (active). The same measure, in the same setting: for `Nc1cc([N+](=O)[O-])ccc1C(=O)O` the value was “inactive”. Regarding `O=[Se](O)O`, the viability change, negative = cytotoxic is -9.9% [at 19 µM] (inactive). Consider `O=C(O)COCCN1CCN(C(c2ccccc2)c2ccc(Cl)cc2)CC1` (stereo not given), for which the Potency entry is “inactive”. Take `CCCOCCO`: the Potency result is “inactive”. Consider `Nc1ccc(N)c(Cl)c1`, for which the Potency was 61 µM (active) and 54.5 µM (active). Still for that read-out and setting: to `CCCCCC=O` belongs “inactive”.

Turning to `O=C1OC2(c3ccccc31)c1cc(I)c(O)c(I)c1Oc1c2cc(I)c(O)c1I`, the Potency is 15.5 µM (active) [middle of 4 runs]. Still for that read-out and setting: to `COc1ccc2nc(N)sc2c1` belongs “inactive”; to `CCCCCC1C(=O)CCC1CC(=O)OC` (stereo not given), “inactive”.

In the case of `C[C@]12C=CC(=O)C=C1CC[C@H]1[C@@H]3C[C@@H](O)[C@](O)(C(=O)CO)[C@@]3(C)C[C@H](O)[C@@]12F`, the Potency result is “inactive”. On the same count and under the same terms, for `COC(=O)c1ccc(C)cc1` the value was “inactive”; for `C=C[Si](OCCOC)(OCCOC)OCCOC`, “inactive”; for `Cc1ccc(/C(=C\CN2CCCC2)c2ccccn2)cc1`, “inactive”.
